Each structure is given as a SMILES string. Screen size: about 47,000 compounds; about 2,800 (6%) were called active. Only a selection was taken, and actives are over-represented in it overall. Values without a mark were called inactive. No stated cut-off is given here; in the data, active means z-score above about 3 (passing the limit was not always enough); inactive means the rest.

For this test, the target named is Endoribonuclease Dicer (Homo sapiens) (UniProt Q9UPY3). The test is described as follows: inhibitors of Dicer pre-microRNA processing, primary screen, biochemical, cat-ELCCA, chemiluminescence (AID 1347074).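 Further: plate controls were vehicle for no effect and no enzyme for full effect; higher signal means more uncleaved substrate so more Dicer inhibition.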 The note with it: cat-ELCCA pre-miR-21 Dicer processing, at 25 µM, stronger effect = higher value.
Sequence of Endoribonuclease Dicer (Homo sapiens) (Q9UPY3 whole entry, looked up): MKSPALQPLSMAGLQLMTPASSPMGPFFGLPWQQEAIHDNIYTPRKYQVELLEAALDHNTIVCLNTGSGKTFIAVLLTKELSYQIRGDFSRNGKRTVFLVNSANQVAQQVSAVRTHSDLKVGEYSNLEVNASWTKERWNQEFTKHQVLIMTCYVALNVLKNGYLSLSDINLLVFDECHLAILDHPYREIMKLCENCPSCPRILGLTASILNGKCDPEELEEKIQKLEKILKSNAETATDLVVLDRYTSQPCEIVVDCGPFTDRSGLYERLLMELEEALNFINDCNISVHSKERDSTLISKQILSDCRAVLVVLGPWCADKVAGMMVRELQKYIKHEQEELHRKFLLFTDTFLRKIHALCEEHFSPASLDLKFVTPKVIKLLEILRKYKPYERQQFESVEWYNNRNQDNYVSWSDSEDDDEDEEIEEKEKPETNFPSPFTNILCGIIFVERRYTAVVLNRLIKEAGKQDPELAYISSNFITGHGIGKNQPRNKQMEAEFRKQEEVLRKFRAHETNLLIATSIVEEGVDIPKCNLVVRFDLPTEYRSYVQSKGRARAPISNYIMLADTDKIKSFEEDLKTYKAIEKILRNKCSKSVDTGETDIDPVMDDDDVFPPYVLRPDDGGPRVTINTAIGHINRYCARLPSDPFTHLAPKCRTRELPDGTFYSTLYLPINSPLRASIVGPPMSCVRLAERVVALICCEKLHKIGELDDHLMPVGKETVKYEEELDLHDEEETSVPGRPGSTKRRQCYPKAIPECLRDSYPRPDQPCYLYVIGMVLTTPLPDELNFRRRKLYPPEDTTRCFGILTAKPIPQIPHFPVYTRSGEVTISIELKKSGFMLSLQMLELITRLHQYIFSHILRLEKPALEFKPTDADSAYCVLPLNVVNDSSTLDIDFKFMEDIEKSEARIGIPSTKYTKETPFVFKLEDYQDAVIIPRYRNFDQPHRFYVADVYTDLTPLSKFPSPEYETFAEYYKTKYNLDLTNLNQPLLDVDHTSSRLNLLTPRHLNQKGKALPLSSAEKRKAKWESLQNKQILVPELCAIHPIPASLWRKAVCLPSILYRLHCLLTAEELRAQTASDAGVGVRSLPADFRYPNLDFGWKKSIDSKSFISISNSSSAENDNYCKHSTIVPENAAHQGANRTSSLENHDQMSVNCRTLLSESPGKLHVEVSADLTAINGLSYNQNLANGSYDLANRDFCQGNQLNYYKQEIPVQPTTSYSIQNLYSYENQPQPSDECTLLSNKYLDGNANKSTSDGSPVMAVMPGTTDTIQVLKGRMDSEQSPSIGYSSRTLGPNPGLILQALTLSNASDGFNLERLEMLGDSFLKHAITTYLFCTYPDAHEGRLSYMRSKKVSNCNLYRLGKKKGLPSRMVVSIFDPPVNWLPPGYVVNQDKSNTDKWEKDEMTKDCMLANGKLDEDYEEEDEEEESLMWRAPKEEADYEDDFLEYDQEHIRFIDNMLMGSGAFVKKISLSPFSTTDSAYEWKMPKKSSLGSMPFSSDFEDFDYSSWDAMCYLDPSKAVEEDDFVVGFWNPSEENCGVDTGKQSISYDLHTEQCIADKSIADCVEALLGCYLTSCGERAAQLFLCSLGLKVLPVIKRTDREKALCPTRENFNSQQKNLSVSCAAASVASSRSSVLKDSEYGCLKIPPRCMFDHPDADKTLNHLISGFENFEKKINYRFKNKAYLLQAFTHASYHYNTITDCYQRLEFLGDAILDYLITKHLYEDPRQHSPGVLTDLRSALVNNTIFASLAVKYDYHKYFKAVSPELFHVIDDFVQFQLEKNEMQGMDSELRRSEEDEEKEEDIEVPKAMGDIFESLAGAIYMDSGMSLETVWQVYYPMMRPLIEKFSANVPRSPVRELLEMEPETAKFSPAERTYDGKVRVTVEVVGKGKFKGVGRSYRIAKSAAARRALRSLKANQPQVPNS
In the case of `Nc1nc2c(c(=O)[nH]1)C(c1ccccc1F)CC(=O)N2` (centres undefined), the z-score was -1.01.

`O=C1NC(c2ccccc2)=N/C1=C/c1ccc(F)cc1`: the z-score is 3.84 (active).

Turning to `CC1=C(C(=O)OCc2ccccc2)C(c2ccc3c(c2)OCO3)C2=C(CC(c3cccs3)CC2=O)N1` (centres undefined), the z-score is 3.65 (active).

`Cc1nc(-c2ccc(S(=O)(=O)N3CCCN(c4ncc(C(F)(F)F)cc4Cl)CC3)s2)cs1`: the z-score is -1.58.

For the molecule `C=CCn1c(Oc2ccccc2Cl)nc2c1c(=O)n(C)c(=O)n2C`, the z-score was 0.6.

For `CC(C)Cn1c(C2CC(=O)N(c3ccccc3)C2)nc2ccccc21` (centres undefined), the z-score is 5.98 (active).

As for `c1ccc(NCc2ccc3c(c2)OCO3)nc1`, the z-score was -1.56.

For the molecule `CC1=CC(C)(C)N(S(=O)(=O)c2ccc(C)cc2)c2cc3c(cc21)OCO3`, the z-score is 3.26 (active).

For the molecule `C#CC(CCN1CCCCC1)(OC)c1ccccc1` (centres undefined), the z-score was -0.6.

For `COc1cc2c(cc1OC)C(C)N(Cc1cc(C)c(O)c(C)c1)CC2` (centres undefined), the z-score was -0.23.

`Oc1ccccc1-c1nc(/C=C/c2cccs2)no1`: the z-score was 2.56.

Regarding `O=C(O)CC1S/C(=N\N=C\c2ccco2)NC1=O` (centres undefined), the z-score was -0.87.

With `CCCc1cc(=O)oc2c1c(C)nn2-c1cccc(Cl)c1`, the z-score was -1.83.

As to `O=S(=O)(c1ccc(C2Nc3ccc(Cl)cc3C3C=CCC32)cc1)N1CCOCC1` (centres undefined), the z-score is -0.43.

As for `O=[N+]([O-])c1ccc(CSc2nc3cc(Cl)c(F)cc3[nH]2)cc1`, the z-score was 0.13.

With `COCCCNC(=O)Cn1cc(C(=O)C2CC2)c2ccccc21`, the z-score is 1.99.

`CN(C)/C=C/c1nnnn1-c1ccc(Br)cc1`: the z-score was 2.13.

Regarding `O=C(O)C1CC(=O)N(Cc2ccccc2Cl)C1` (centres undefined), the z-score was -1.02.

Consider `O=C(Nc1ccc2oc(-c3ccncc3)nc2c1)c1sc2ccccc2c1Cl`, for which the z-score is 0.13.

For the molecule `Cn1c(N2CCCCC2)nc2c1c(=O)n(Cc1ccc(Cl)cc1Cl)c(=O)n2C`, the z-score was -1.04.

On to `CN1C(=O)C2(/C(=C(/O)c3ccc(Cl)cc3)C(=O)C(=O)N2CC2CCCO2)c2ccccc21` (centres undefined), for which the z-score is 0.79.

In the case of `Cc1cc(C(C)(C)C)ccc1NC(=O)COCC(=O)O`, the z-score was 1.34.

Consider `O=C(CN1C(=O)/C(=C/c2ccccc2Cl)N=C1c1ccccc1)c1ccccc1`, for which the z-score is 0.22.

Consider `Cc1cc(C)c2c(N)c(C(=O)NNC(=S)Nc3ccccc3)sc2n1`, for which the z-score is 5.62 (active).

On to `Clc1ccc(-c2csc(N/N=C\c3ccn[nH]3)n2)cc1`, for which the z-score was 0.61.

Consider `CCc1c(C)nc2cc(-c3ccc(Br)cc3)[nH]n2c1=O`, for which the z-score was 1.4.

In the case of `COc1ccc(-c2cnc3cc(-c4ccc(Cl)cc4)nn3c2N)cc1OC`, the z-score is 1.34.

In the case of `CCOC(=O)c1c(NC(=O)c2cc3ccccc3o2)sc(C)c1C`, the z-score was 0.8.

Take `Brc1ccccc1C1Nc2cccc3cccc(c23)N1`: the z-score was 5.91 (active).

`CCOC(=O)/C(=N\Nc1ccccc1)c1csc(N)n1`: the z-score is 0.02.

For `CC(C)(C)NC(=S)Nc1ccc(F)c(Cl)c1`, the z-score is 16.8.

Regarding `O=C(CSc1nc(-c2ccc(F)cc2)cc(C(F)(F)F)n1)N1CCOCC1`, the z-score is -0.77.

With `COC(=O)c1sccc1NNS(=O)(=O)c1ccc(C)cc1`, the z-score was 0.67.

`Cc1nc2cc(-n3c(O)c[nH]c3=O)ccc2s1`: the z-score is 1.96.

Turning to `COc1cccc(-c2ccc(-c3noc(-c4cccc(OC)c4)n3)c(OC)n2)c1`, the z-score was 0.01.

Regarding `Cc1cc(C)cc(Oc2coc3cc(OCC(=O)OC(C)C)ccc3c2=O)c1`, the z-score is 0.93.

In the case of `O=C(Nc1cccc(C(F)(F)F)c1)Nc1ccccc1SCc1ccc(Cl)cc1`, the z-score was -1.32.

For `COc1ccc(Cl)cc1NC(=O)CSc1nc2ncccc2[nH]1`, the z-score was 3.45 (active).

Take `CN(C)c1ccc(C2/C(=C(/O)c3ccccc3)C(=O)C(=O)N2CCO)cc1` (centres undefined): the z-score is -1.23.

For the molecule `CNC(=O)CSc1nc2ccccc2[nH]1`, the z-score is 1.43.

`CCc1ccc(C(=O)/C=C/Sc2ccccn2)cc1`: the z-score was 4.22 (active).

For the molecule `CCCC1c2ccsc2CCN1C(=S)Nc1ccccc1C(=O)OC` (centres undefined), the z-score was -0.25.

Turning to `COc1ccc(C2=Nc3ccccc3SC(c3ccc(OC)c(O)c3)C2)c(O)c1` (centres undefined), the z-score is -0.56.

For the molecule `N#CC1=C(N)Oc2ccc3ccccc3c2C1c1ccc(F)cc1` (centres undefined), the z-score is -0.03.

For `O=C(Oc1ccc2ccccc2c1)c1ccncc1`, the z-score was 0.81.

In the case of `C/C(=N\NC1=NCCCN1)c1ccc(Cl)cc1`, the z-score is -0.42.

For `CN(C)[C@@H]1C(=O)C(C(N)=O)=C(O)[C@@]2(O)C(=O)C3=C(O)c4c(O)ccc(Cl)c4[C@@H](O)[C@H]3C[C@@H]12`, the z-score was 0.22.

Take `O=C(Nc1cccc(Br)c1)c1csc2c1CCCC2`: the z-score was 5.59 (active).

`COC(=O)c1ccc(/C=C/c2nc3cc(C)c(C)cc3o2)cc1`: the z-score is -0.26.

Turning to `O=C(O/N=C(/Cc1ccccc1)C(F)(F)F)c1ccc(Cl)cc1`, the z-score was -0.11.

With `CCOC(=O)C1=C(C)NC2=C(C(=O)c3ccccc32)C1c1cc(Br)c(OC)c(OC)c1` (centres undefined), the z-score is 1.14.

In the case of `S=c1nn[nH]n1-c1ccc(Cl)cc1Cl`, the z-score is -0.38.

`Cc1nc(N/N=C2\CCCc3ccccc32)sc1C`: the z-score is 0.78.

Consider `CCCc1c(C)nc2scc(-c3ccc(Cl)cc3)n2c1=O`, for which the z-score is 1.65.

As for `Cc1ccc(C2CC(c3cccc(C)c3)n3nc(N)nc3N2)cc1` (centres undefined), the z-score was 0.14.

Regarding `CCCCc1ccc(-n2c(-c3ccc(F)cc3)coc2=O)cc1`, the z-score was 9.25 (active).

Take `CC(C)(C)c1ccc(C(=O)Nc2cc(C#N)c3sc4ccccc4n3c2=O)cc1`: the z-score is -0.68.

For `COCCCn1c2c(c(=O)[nH]c1=O)C(c1ccc(C(=O)O)cc1)C1=C(N2)c2ccccc2C1=O` (centres undefined), the z-score is -1.05.

As for `COc1ccc(CCNC(=O)CCC(=O)O)cc1OC`, the z-score is 1.57.

For `CCC(C)c1ccccc1OCC(O)CN1C(=O)NC(C)(C)C1=O` (centres undefined), the z-score is 0.96.

For `Cc1ccc(-n2c(C)nc3sc4c(c3c2=O)CCC(C)C4)cc1` (centres undefined), the z-score is -0.76.

For `CCCCOc1cc(O)c2c(=O)cc(-c3ccccc3)oc2c1`, the z-score was -0.66.

Regarding `Cc1nc2ccccc2c2c1C(=O)N(c1ccc(C(=O)OCC(=O)c3ccccc3)cc1)C2=O`, the z-score is 0.06.

Take `O=C(Cn1nc(C(F)(F)F)c2c1CCCC2)Nc1ccc(Cl)cc1`: the z-score was 1.11.

As for `O=C(O)CCc1nc2ccccc2[nH]c1=O`, the z-score was -2.59.

For `Cc1cc(Br)c(NC(=O)c2ccc(Cl)cc2)c(Br)c1`, the z-score was 4.71 (active).

With `O=C(O)c1ccccc1/C=N/Nc1cc(Cl)ccc1Cl`, the z-score was 5.07 (active).

For the molecule `O=C1COCC(=O)N1c1ccc2c(c1)OCO2`, the z-score was 3.01 (active).

Regarding `CC1(C)SC2C(NC(=O)COc3ccccc3)C(=O)N2C1C(=O)O` (centres undefined), the z-score was 1.11.

In the case of `CCOC(=O)C(Nc1cccc(Cl)c1)C(=O)OCC`, the z-score is -1.26.

In the case of `C=CCSc1nc(Nc2ccc(Cl)cc2)c2cnc(N3CCOCC3)nc2n1`, the z-score was 0.68.

With `FC(F)(F)c1ccc(/C=N/Nc2nccc(C(F)(F)F)n2)cc1`, the z-score is 0.54.

For `CN(C)c1ccc(/C=C2\CCC/C(=C\c3ccc(N(C)C)cc3Cl)C2=O)c(Cl)c1`, the z-score is 3.37 (active).

Turning to `CCCCCOC(=O)COc1ccc2c(=O)c(Oc3cccc(C)c3)coc2c1`, the z-score is -1.17.

Turning to `O=C(CC1(O)C(=O)Nc2ccccc21)c1ccc(F)cc1` (centres undefined), the z-score is -0.42.

In the case of `CCOC(=O)c1ccc(NC(=S)N(Cc2ccccc2)C(C)C)cc1`, the z-score is -0.22.

Consider `Cc1ccc(N2C(=O)c3oc4cc(C)c(C)cc4c(=O)c3C2c2ccc(O)cc2)nc1` (centres undefined), for which the z-score was 0.43.

Consider `COc1ccc(C2CC(=O)C3=C(C2)Nc2ccccc2NC3c2cc(F)ccc2F)cc1` (centres undefined), for which the z-score is 3.99 (active).

Consider `Cc1ccc(S(=O)(=O)Nc2ccc(F)cc2NS(=O)(=O)c2ccc(C)cc2)cc1`, for which the z-score was 15.1 (active).

On to `Oc1ccc(C2Nc3cccc4cccc(c34)N2)cc1`, for which the z-score was 0.15.

As for `COC(=O)C1=C(C)NC2=C(C(=O)CC(c3ccccc3)C2)C1c1ccc(C)cc1` (centres undefined), the z-score was 0.18.

On to `COCCOC(=O)C1=C(C)NC2=C(C(=O)CC(C)(C)C2)C1c1ccc(Br)cc1` (centres undefined), for which the z-score is -0.9.

Turning to `Cc1cc(=O)[nH]c(SCc2ccc(Cl)cc2)n1`, the z-score is 0.25.

As for `N#Cc1cccc(CSc2ncnc(N)n2)c1`, the z-score was 3.87 (active).

As for `Cc1ccc(N2C(=O)c3oc4ccccc4c(=O)c3C2c2cccnc2)nc1` (centres undefined), the z-score was 3.52 (active).

Turning to `CC1=C(C(=O)OCC2CCCO2)C(c2ccc(-c3ccccc3)cc2)C2=C(CCCC2=O)N1` (centres undefined), the z-score was 1.9.

For `O=C(Nc1sc2c(c1C(=O)O)CCCC2)c1cc2ccccc2o1`, the z-score is 0.75.

`CCCc1cc(-c2n[nH]c(C)c2-c2ccc3c(c2)OCCO3)c(O)cc1O`: the z-score is 7.51 (active).

For the molecule `CN(C)C(=O)Nc1ccc(C(C)(C)C)cc1`, the z-score was 0.46.

On to `CC(C)(C)OC(=O)n1ccc2cc(Br)ccc21`, for which the z-score is 3.27 (active).

As to `CS(=O)(=O)N1N=C(c2c(-c3ccccc3)c3cc(Cl)ccc3[nH]c2=O)CC1c1cccs1` (centres undefined), the z-score is 0.27.

Regarding `CCOC(=O)/C(C#N)=C/N=C(N/N=C(\C)c1cc2ccccc2o1)SC`, the z-score is -2.01.

On to `COc1ccc2cc(S(=O)(=O)N3CCN(C(c4ccccc4)c4ccccc4)CC3)ccc2c1`, for which the z-score is 0.57.

Turning to `CCN1/C(=C\C=C\c2scc[n+]2CC)Sc2c1ccc1ccccc21`, the z-score is -2.64.

Turning to `CN(C)NC(=O)c1csnc1-c1c(Cl)cccc1Cl`, the z-score is 3.48 (active).

Turning to `CC12c3ccccc3C(c3ccccc31)C1C(=O)N(c3ccc(C(=O)O)cc3)C(=O)C12` (centres undefined), the z-score is 0.79.

Consider `COC(=O)COc1c(C)cc(-c2nn(C)c(=O)c3ccccc23)cc1C`, for which the z-score was -1.18.

`CCOC(=O)C1=C(c2ccccc2)Nc2nc3ccccc3n2C1c1ccc(O)c(OCC)c1` (centres undefined): the z-score was -6.05.

Consider `O=C(NCCC(O)C(=O)O)OCc1ccccc1` (centres undefined), for which the z-score was -1.43.

The values above are taken from PubChem BioAssay AID1347074 (Center for Chemical Genomics, University of Michigan, 2019).
